# How the values were obtained:
# Assay in all cases: DAPPL (digital affinity profiling via proximity ligation, sequencing); 10 mM Tris-HCl pH 7.5, 50 mM NaCl, 1 mM DTT, 4% glycerol, room temperature, 30 min; GST-TFs on glutathione beads, 16-mer random dsDNA library, 0.1% formaldehyde crosslink after washing; high values mean tight binding
# FLI1 = target: T1, FLI1 (Homo sapiens, UniProt Q01543 1-452); details: protein: recombinant; tags: N-terminal GST; dsDNA, one strand shown
# T1 sequence: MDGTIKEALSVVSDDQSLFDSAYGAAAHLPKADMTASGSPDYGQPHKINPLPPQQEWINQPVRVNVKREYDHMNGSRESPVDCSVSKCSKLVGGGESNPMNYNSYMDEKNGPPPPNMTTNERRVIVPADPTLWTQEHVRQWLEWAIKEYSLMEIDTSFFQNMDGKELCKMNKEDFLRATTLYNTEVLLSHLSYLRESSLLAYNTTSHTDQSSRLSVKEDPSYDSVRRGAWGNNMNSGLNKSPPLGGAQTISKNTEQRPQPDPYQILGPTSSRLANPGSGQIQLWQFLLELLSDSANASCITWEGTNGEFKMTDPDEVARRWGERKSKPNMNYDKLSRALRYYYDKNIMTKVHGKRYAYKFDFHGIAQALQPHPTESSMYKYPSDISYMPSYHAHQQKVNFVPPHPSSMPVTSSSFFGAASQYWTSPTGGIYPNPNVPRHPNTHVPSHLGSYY
# Summary of the method: (§1)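 Human transcription factors were made in yeast as GST fusions, captured on glutathione beads and barcoded with DNA. With a tag-only sample included, the pool was incubated with 200 nmole of a random double-stranded 16-mer DNA library in Tris/NaCl/DTT/glycerol buffer at room temperature for 30 min, then crosslinked with 0.1% formaldehyde after washing, ligated by proximity, amplified and sequenced. For binding signal, each hexamer's read frequency for a factor is divided by its frequency for the tag-only sample.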
# ELK1 = target: T2, ELK1 (Homo sapiens, UniProt P19419 1-428); details: protein: recombinant; tags: N-terminal GST; dsDNA, one strand shown
# T2 sequence: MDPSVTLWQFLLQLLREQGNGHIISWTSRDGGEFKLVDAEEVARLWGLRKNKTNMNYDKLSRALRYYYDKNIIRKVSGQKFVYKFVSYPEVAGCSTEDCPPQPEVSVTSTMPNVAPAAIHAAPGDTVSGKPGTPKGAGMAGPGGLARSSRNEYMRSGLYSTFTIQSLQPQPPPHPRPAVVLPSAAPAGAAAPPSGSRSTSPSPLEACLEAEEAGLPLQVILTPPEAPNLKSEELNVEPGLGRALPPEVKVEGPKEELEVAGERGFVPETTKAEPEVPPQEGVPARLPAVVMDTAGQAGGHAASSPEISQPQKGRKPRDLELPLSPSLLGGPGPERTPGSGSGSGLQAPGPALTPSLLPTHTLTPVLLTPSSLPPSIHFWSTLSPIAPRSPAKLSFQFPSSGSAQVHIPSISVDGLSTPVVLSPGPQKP
# Summary of the method: as §1
# GABPA = target: T3, GABPA (Homo sapiens, UniProt Q06546 1-454); details: protein: recombinant; tags: N-terminal GST; dsDNA, one strand shown
# T3 sequence: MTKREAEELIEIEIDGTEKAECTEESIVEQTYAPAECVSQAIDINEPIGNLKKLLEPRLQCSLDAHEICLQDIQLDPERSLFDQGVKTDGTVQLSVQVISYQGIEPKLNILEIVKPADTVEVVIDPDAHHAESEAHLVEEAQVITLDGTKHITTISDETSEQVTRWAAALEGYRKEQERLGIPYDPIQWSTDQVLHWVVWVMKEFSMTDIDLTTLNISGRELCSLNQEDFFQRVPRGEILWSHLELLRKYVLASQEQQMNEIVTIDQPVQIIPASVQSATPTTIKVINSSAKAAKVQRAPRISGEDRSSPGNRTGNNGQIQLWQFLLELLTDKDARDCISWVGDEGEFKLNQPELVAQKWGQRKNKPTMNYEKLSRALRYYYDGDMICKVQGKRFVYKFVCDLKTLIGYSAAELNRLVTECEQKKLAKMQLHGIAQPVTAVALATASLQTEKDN
# Summary of the method: as §1
# ERG = target: T4, ERG (Homo sapiens, UniProt P11308 1-479); details: protein: recombinant; tags: N-terminal GST; dsDNA, one strand shown
# T4 sequence: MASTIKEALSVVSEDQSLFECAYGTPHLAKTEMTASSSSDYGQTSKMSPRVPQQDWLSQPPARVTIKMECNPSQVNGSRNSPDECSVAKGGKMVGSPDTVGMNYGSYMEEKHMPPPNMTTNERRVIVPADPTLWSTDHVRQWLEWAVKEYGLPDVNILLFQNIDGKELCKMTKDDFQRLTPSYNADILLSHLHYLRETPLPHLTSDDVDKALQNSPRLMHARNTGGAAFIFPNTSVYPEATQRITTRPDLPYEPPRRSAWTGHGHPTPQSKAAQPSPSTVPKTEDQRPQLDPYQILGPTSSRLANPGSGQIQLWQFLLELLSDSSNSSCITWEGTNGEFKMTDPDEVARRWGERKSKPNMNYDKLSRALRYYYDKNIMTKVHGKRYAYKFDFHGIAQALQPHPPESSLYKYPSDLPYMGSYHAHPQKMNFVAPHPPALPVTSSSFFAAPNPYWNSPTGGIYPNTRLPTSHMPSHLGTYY
# Summary of the method: as §1
# ELF1 = ELF1 (Homo sapiens, UniProt P32519 1-619); details: protein: recombinant; tags: N-terminal GST; dsDNA, one strand shown
# Sequence of ELF1 (P32519 whole entry): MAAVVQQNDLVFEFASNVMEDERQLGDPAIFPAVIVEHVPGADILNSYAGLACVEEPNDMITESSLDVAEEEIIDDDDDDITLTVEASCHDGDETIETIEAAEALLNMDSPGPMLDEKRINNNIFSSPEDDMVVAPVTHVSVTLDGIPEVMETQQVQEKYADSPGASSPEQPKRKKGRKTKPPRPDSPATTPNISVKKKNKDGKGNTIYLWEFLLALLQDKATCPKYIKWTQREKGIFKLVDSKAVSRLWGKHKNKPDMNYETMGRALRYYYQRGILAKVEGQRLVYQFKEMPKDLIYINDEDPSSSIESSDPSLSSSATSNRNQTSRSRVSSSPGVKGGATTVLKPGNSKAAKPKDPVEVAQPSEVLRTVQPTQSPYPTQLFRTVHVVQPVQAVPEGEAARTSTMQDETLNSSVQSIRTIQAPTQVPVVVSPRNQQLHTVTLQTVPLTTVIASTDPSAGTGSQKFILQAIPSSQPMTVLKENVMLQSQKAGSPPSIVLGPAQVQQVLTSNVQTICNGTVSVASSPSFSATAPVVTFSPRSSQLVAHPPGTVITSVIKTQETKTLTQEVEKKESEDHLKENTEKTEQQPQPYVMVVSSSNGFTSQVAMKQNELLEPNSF
# Summary of the method: as §1
# EHF = target: T5, EHF (Homo sapiens, UniProt Q9NZC4 1-300); details: protein: recombinant; tags: N-terminal GST; dsDNA, one strand shown
# T5 sequence: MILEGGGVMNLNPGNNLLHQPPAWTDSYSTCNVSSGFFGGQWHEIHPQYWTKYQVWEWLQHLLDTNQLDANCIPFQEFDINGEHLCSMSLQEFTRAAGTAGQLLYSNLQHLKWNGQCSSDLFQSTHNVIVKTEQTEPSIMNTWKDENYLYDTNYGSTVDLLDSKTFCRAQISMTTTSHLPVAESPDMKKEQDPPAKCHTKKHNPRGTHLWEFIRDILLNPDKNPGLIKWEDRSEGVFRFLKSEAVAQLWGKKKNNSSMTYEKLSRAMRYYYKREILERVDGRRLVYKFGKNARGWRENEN
# Summary of the method: as §1
# SPI1 = SPI1 (Homo sapiens, UniProt P17947 1-270); details: protein: recombinant; tags: N-terminal GST; dsDNA, one strand shown
# Summary of the method: as §1
# SPIB = SPIB (Homo sapiens, UniProt Q01892 1-262); details: protein: recombinant; tags: N-terminal GST; dsDNA, one strand shown
# Sequence of SPIB (Q01892 whole entry): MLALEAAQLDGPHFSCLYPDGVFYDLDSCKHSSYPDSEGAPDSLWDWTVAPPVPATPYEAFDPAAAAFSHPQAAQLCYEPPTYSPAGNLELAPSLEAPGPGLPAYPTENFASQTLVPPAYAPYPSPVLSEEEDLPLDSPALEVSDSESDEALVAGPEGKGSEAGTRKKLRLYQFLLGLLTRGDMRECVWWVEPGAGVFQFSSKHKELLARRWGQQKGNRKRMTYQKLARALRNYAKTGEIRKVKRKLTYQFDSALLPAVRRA
# Summary of the method: as §1
# ELK3 = target: T6, ELK3 (Homo sapiens, UniProt P41970 1-407); details: protein: recombinant; tags: N-terminal GST; dsDNA, one strand shown
# T6 sequence: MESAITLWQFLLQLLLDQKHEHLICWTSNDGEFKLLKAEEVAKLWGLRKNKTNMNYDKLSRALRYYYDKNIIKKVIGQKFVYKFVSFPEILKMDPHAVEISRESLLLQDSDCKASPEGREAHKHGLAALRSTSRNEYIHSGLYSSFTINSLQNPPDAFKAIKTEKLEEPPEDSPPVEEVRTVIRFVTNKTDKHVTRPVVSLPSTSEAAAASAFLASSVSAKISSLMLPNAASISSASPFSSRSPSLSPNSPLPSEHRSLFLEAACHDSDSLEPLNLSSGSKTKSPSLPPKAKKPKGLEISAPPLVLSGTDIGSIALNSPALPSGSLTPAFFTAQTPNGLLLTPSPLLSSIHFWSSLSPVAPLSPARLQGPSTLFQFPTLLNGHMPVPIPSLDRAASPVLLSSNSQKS
# Summary of the method: as §1
# FEV = target: T7, FEV (Homo sapiens, UniProt Q99581 1-238); details: protein: recombinant; tags: N-terminal GST; dsDNA, one strand shown
# T7 sequence: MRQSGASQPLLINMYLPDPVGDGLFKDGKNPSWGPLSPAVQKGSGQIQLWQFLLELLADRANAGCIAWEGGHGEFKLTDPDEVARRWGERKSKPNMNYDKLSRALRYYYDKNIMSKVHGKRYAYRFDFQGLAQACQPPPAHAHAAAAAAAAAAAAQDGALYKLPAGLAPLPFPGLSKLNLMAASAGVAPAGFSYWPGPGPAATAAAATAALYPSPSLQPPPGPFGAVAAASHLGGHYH
# Summary of the method: as §1
# ETV5 = ETV5 (Homo sapiens, UniProt P41161 1-510); details: protein: recombinant; tags: N-terminal GST; dsDNA, one strand shown
# Sequence of ETV5 (P41161 whole entry): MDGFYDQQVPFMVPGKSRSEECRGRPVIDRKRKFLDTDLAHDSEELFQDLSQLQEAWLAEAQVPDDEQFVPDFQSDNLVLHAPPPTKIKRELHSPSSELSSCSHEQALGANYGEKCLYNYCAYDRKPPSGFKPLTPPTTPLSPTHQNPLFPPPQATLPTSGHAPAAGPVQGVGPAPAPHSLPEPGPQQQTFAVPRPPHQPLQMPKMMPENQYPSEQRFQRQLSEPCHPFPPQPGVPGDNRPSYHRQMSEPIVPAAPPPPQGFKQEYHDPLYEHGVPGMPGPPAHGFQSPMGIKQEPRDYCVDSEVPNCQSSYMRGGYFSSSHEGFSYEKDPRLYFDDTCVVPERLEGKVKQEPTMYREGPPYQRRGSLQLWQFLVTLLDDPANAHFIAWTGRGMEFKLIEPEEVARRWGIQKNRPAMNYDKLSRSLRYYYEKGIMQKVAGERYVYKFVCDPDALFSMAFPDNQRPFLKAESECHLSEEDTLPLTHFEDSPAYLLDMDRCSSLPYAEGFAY
# Summary of the method: as §1
# HSF1 = HSF1 (Homo sapiens, UniProt Q00613 1-529); details: protein: recombinant; tags: N-terminal GST; chain copies: 3; dsDNA, one strand shown
# Sequence of HSF1 (Q00613 whole entry): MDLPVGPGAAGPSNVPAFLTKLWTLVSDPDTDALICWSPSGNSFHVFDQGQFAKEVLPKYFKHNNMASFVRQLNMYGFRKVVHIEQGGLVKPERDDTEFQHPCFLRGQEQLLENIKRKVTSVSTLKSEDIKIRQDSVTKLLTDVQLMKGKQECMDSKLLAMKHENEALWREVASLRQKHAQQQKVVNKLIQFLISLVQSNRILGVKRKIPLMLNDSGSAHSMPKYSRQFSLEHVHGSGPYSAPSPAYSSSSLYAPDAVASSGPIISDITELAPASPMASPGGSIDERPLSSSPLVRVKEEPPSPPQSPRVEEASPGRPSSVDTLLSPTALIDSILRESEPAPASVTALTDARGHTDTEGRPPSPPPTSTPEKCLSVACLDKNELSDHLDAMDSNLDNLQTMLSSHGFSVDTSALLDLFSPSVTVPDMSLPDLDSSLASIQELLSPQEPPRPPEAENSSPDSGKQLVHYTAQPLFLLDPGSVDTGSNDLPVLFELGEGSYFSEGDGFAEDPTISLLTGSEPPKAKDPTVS
# Summary of the method: as §1
# SPIC = target: T8, SPIC (Homo sapiens, UniProt Q8N5J4 1-248); details: protein: recombinant; tags: N-terminal GST; dsDNA, one strand shown
# T8 sequence: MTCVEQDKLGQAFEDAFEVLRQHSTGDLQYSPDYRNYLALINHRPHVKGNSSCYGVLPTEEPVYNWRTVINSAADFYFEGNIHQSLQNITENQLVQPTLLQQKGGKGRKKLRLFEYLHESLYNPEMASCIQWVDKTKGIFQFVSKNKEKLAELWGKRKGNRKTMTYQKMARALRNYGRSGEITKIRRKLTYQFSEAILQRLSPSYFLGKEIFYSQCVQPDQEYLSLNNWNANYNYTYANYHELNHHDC
# Summary of the method: as §1
# ELF4 = ELF4 (Homo sapiens, UniProt Q99607 1-663); details: protein: recombinant; tags: N-terminal GST; dsDNA, one strand shown
# Sequence of ELF4 (Q99607 whole entry): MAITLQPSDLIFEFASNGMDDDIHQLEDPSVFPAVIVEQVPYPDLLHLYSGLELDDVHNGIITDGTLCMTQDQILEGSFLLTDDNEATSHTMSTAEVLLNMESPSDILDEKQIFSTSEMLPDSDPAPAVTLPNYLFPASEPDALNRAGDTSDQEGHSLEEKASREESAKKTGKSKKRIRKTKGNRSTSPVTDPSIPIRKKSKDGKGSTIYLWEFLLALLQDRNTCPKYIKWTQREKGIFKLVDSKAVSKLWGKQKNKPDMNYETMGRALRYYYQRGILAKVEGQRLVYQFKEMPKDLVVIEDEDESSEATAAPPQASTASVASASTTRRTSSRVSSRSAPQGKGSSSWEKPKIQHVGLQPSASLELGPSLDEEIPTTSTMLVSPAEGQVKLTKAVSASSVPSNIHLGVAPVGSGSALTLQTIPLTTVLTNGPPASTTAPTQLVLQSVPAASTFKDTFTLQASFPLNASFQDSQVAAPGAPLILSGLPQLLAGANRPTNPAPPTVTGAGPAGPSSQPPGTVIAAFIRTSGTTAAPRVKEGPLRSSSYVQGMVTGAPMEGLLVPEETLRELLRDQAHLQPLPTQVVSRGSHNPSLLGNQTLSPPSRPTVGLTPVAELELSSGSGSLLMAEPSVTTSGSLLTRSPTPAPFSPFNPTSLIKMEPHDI
# Summary of the method: as §1
# ELK4 = target: T9, ELK4 (Homo sapiens, UniProt P28324-2 1-405); details: protein: recombinant; tags: N-terminal GST; dsDNA, one strand shown
# T9 sequence: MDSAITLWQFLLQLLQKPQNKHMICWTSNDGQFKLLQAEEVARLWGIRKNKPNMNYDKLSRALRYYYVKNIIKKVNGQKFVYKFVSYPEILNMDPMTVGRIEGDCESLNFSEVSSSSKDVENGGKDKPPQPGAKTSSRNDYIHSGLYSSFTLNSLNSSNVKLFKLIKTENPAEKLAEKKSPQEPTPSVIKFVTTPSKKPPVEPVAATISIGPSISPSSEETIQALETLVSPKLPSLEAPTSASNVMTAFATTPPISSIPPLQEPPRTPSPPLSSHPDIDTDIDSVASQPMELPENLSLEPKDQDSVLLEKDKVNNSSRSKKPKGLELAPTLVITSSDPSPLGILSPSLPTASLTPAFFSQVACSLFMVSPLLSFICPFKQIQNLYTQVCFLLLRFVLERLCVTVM
# Summary of the method: as §1
# ETV2 = target: T10, ETV2 (Homo sapiens, UniProt O00321 1-342); details: protein: recombinant; tags: N-terminal GST; dsDNA, one strand shown
# T10 sequence: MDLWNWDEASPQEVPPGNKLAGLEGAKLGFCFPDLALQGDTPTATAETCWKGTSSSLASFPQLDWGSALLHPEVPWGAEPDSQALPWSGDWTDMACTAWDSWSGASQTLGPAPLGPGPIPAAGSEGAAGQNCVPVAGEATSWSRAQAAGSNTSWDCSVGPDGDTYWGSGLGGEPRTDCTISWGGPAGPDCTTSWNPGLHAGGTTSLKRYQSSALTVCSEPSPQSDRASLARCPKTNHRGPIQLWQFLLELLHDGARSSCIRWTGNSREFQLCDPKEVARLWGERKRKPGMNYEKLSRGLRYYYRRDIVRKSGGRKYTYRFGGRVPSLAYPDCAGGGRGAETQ
# Summary of the method: as §1
# ELF3 = target: T11, ELF3 (Homo sapiens, UniProt P78545 1-371); details: protein: recombinant; tags: N-terminal GST; dsDNA, one strand shown
# T11 sequence: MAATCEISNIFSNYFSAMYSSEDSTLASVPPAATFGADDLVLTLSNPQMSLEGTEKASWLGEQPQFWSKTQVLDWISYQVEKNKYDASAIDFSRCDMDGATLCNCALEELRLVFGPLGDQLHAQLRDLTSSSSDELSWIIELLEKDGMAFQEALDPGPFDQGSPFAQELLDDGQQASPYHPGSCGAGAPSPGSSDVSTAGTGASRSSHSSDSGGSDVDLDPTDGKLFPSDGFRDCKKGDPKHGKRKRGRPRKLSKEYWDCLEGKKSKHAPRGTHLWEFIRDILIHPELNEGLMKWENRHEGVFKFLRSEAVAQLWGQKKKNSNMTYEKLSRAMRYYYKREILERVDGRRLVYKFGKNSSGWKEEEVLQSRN
# Summary of the method: as §1
# CRX = CRX (Homo sapiens, UniProt O43186 1-299); details: protein: recombinant; tags: N-terminal GST; dsDNA, one strand shown
# Sequence of CRX (O43186 whole entry): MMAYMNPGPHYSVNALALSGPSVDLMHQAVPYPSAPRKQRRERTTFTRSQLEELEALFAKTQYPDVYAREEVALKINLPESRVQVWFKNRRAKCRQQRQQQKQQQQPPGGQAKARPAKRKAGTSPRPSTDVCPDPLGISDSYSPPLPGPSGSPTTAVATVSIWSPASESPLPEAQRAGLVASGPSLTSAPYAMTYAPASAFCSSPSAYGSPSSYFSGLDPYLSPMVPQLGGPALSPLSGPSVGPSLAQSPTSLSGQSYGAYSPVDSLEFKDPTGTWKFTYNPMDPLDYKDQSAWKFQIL
# Summary of the method: as §1
# ETV1 = ETV1 (Homo sapiens, UniProt P50549 1-477); details: protein: recombinant; tags: N-terminal GST; dsDNA, one strand shown
# Sequence of ETV1 (P50549 whole entry): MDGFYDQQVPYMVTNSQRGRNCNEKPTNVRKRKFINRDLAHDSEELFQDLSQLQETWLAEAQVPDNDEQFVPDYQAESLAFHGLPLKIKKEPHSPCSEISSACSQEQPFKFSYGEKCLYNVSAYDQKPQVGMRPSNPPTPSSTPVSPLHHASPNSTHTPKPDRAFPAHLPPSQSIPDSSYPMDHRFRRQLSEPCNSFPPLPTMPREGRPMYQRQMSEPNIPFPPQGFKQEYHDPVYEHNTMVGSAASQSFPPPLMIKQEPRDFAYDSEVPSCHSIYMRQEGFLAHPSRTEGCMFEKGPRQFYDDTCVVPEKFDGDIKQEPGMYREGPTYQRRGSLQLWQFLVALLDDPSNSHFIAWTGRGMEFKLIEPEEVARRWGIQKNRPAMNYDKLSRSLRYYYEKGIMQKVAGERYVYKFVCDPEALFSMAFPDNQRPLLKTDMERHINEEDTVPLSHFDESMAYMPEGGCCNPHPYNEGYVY
# Summary of the method: as §1
sequence,measurement,setting,value
TGATCC,binding signal,FLI1,"1.28 fold enrichment (6-mer frequency, TF over GST control)"
same,binding signal,ELK1,"1.32 fold enrichment (6-mer frequency, TF over GST control)"
same,binding signal,GABPA,"1.44 fold enrichment (6-mer frequency, TF over GST control)"
same,binding signal,ERG,"1.29 fold enrichment (6-mer frequency, TF over GST control)"
same,binding signal,ELF1,"1.26 fold enrichment (6-mer frequency, TF over GST control)"
same,binding signal,EHF,"1.2 fold enrichment (6-mer frequency, TF over GST control)"
same,binding signal,SPI1,"1.21 fold enrichment (6-mer frequency, TF over GST control)"
same,binding signal,SPIB,"1.37 fold enrichment (6-mer frequency, TF over GST control)"
same,binding signal,ELK3,"1.18 fold enrichment (6-mer frequency, TF over GST control)"
same,binding signal,FEV,"1.29 fold enrichment (6-mer frequency, TF over GST control)"
same,binding signal,ETV5,"1.3 fold enrichment (6-mer frequency, TF over GST control)"
same,binding signal,HSF1,"1.65 fold enrichment (6-mer frequency, TF over GST control)"
same,binding signal,SPIC,"1.32 fold enrichment (6-mer frequency, TF over GST control)"
same,binding signal,ELF4,"1.28 fold enrichment (6-mer frequency, TF over GST control)"
same,binding signal,ELK4,"1.26 fold enrichment (6-mer frequency, TF over GST control)"
same,binding signal,ETV2,"1.09 fold enrichment (6-mer frequency, TF over GST control)"
same,binding signal,ELF3,"1.1 fold enrichment (6-mer frequency, TF over GST control)"
same,binding signal,CRX,"2.2 fold enrichment (6-mer frequency, TF over GST control)"
same,binding signal,ETV1,"1.27 fold enrichment (6-mer frequency, TF over GST control)"
